Reference: PubChem BioAssay AID1159580 (chemical genetic matrix, 2015)
Where “and” joins values, the source holds several entries; their conditions need not be identical. Identical values can stand only once. Among all 5,500 compounds or so, about 2,000 (36%) were called active. Another 18% or so got no clear call; they are omitted. Cut-off read from the data, not from the text of the source: active = normalized growth mostly below about 0.91 (no sharp cut-off); inconclusive = no clear call, values can overlap the other calls; inactive = mostly above about 0.92. Some of the results follow.

Test: chemical genetic growth profiling, strain panel (AID 1159580);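 note: tested at 20 µM; growth read once vehicle control cultures reached saturation at 30 °C; 1 = growth at the plate median or of vehicle wells; lower values mean less growth of the strain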
Conditions: S. cerevisiae deletion strains, growth OD

Measured: normalized growth

CCCC1O[C@@H]2CC3C4CCC5=CC(=O)C=CC5(C)C4[C@@H](O)CC3(C)[C@]2(C(=O)CO)O1 (stereo partly specified)
inactive: locus YAL013W, strain DEP1, stronger effect = lower value 1 | locus YAL021C, strain ccr4, stronger effect = lower value 1.01 | locus YAL026C, strain drs2, stronger effect = lower value 1.01 | locus YAL030W, strain snc1, stronger effect = lower value 1.01 | locus YBL061C, strain skt5, stronger effect = lower value 1 | locus YBR009C, strain hhf1, stronger effect = lower value 0.995 | locus YBR021W, strain FUR4, stronger effect = lower value 1 | locus YBR023C, strain chs3, stronger effect = lower value 1.02 | locus YBR171W, strain sec66, stronger effect = lower value 1.01 | locus YBR229C, strain ROT2, stronger effect = lower value 1 | locus YBR231C, strain swc5, stronger effect = lower value 1 | locus YBR279W, strain paf1, stronger effect = lower value 1.01 | locus YCL011C, strain gbp2, stronger effect = lower value 0.996 | locus YCL016C, strain dcc1, stronger effect = lower value 1.01 | locus YCL029C, strain bik1, stronger effect = lower value 1.01 | locus YCL069W, strain vba3, stronger effect = lower value 1.01 | locus YCR088W, strain abp1, stronger effect = lower value 1.01 | locus YDL005C, strain med2, stronger effect = lower value 0.985 | locus YDL035C, strain GPR1, stronger effect = lower value 0.994 | locus YDL040C, strain nat1, stronger effect = lower value 1.01 | locus YDL074C, strain BRE1, stronger effect = lower value 1 | locus YDL101C, strain DUN1, stronger effect = lower value 1.01 | locus YDL134C, strain PPH21, stronger effect = lower value 1 | locus YDL185W, strain tfp1, stronger effect = lower value 1.01 | locus YDL192W, strain arf1, stronger effect = lower value 1.02 | locus YDR001C, strain nth1, stronger effect = lower value 0.993 | locus YDR069C, strain doa4, stronger effect = lower value 1 | locus YDR101C, strain arx1, stronger effect = lower value 1.01 | locus YDR137W, strain rgp1, stronger effect = lower value 0.989 | locus YDR150W, strain NUM1, stronger effect = lower value 0.997 | locus YDR159W, strain sac3, stronger effect = lower value 0.972 | locus YDR162C, strain NBP2, stronger effect = lower value 1 | locus YDR195W, strain ref2 0.971 | locus YDR297W, strain sur2, stronger effect = lower value 1.01 | locus YDR318W, strain mcm21, stronger effect = lower value 1.03 | locus YDR334W, strain swr1, stronger effect = lower value 1.03 | locus YDR335W, strain msn5, stronger effect = lower value 1.01 | locus YDR388W, stronger effect = lower value 1.02 | locus YDR392W, strain spt3, stronger effect = lower value 1.04 | locus YDR502C, strain sam2, stronger effect = lower value 1.02 | locus YEL003W, strain gim4, stronger effect = lower value 1.02 | locus YEL037C, strain rad23, stronger effect = lower value 0.995 | locus YEL061C, strain CIN8 (second series), stronger effect = lower value 1.02 | locus YEL061C, strain CIN8, stronger effect = lower value 1 | locus YER015W, strain faa2, stronger effect = lower value 1.01 | locus YER016W, strain bim1, stronger effect = lower value 1 | locus YER110C, stronger effect = lower value 1.02 | locus YER111C, strain swi4, stronger effect = lower value 1.02 | locus YER155C, strain BEM2 (second series), stronger effect = lower value 1.05 | locus YER155C, strain BEM2, stronger effect = lower value 0.989 | locus YER167W, strain BCK2, stronger effect = lower value 1.01 | locus YFR010W, strain ubp6, stronger effect = lower value 0.987 | locus YGL078C, strain dbp3, stronger effect = lower value 1.01 | locus YGL086W, strain mad1, stronger effect = lower value 1 | locus YGL167C, strain pmr1, stronger effect = lower value 1.01 | locus YGL173C, strain kem1, stronger effect = lower value 1 | locus YGL227W, strain vid30, stronger effect = lower value 1 | locus YGL240W, strain doc1, stronger effect = lower value 0.982 | locus YGL248W, strain PDE1, stronger effect = lower value 1.01 | locus YGL253W, strain hxk2, stronger effect = lower value 1.02 | locus YGR078C, strain PAC10, stronger effect = lower value 0.986 | locus YGR135W, strain pre9, stronger effect = lower value 0.998 | locus YGR229C, strain SMI1, stronger effect = lower value 0.992 | locus YGR252W, strain gcn5, stronger effect = lower value 1.06 | locus YHR013C, strain ard1, stronger effect = lower value 1.03 | locus YHR027C, strain rpn1, stronger effect = lower value 1.01 | locus YHR030C, strain SLT2, stronger effect = lower value 1 and 1.02 | locus YHR079C, strain IRE1 (second series), stronger effect = lower value 1.01 | locus YHR079C, strain IRE1, stronger effect = lower value 1.01 | locus YHR094C, strain hxt1, stronger effect = lower value 1.02 | locus YHR129C, strain ARP1, stronger effect = lower value 1 | locus YHR142W, strain chs7, stronger effect = lower value 1.02 | locus YHR200W, strain rpn10, stronger effect = lower value 1.03 | locus YIL066C, strain RNR3, stronger effect = lower value 1.01 | locus YIL073C, strain SPO22, stronger effect = lower value 1.07 | locus YIL125W, strain kgd1, stronger effect = lower value 0.997 | locus YIR030C, strain dcg1, stronger effect = lower value 1.02 | locus YJL092W, strain hpr5, stronger effect = lower value 1 | locus YJL095W, strain BCK1 (second series), stronger effect = lower value 1.01 | locus YJL095W, strain BCK1, stronger effect = lower value 0.994 and 1.02 | locus YJL115W, strain asf1, stronger effect = lower value 1 | locus YJL129C, strain trk1, stronger effect = lower value 0.98 | locus YJL134W, strain LCB3, stronger effect = lower value 1 | locus YJL154C, strain vps35, stronger effect = lower value 1.01 | locus YJL164C, strain tpk1, stronger effect = lower value 1 | locus YJL166W, strain qcr8, stronger effect = lower value 1.01 | locus YJL168C, strain set2, stronger effect = lower value 1.02 | locus YJL187C, strain SWE1 (second series), stronger effect = lower value 1 | locus YJL187C, strain SWE1, stronger effect = lower value 1.02 | locus YJR043C, strain POL32, stronger effect = lower value 1 | locus YJR066W, strain TOR1, stronger effect = lower value 0.978
